Giardia FBPA inh = qHTS Assay for Inhibitors of Fructose-1,6-bisphosphate Aldolase from Giardia Lamblia; 290,000 compounds, 0.71% hits; purified Giardia FBPA; AID 2451, 2010; A8B2U2; Potency, µM (highest dose often 59.6 µM), for the others: at the highest dose activity, negative = inhibition, most hits filed as inhibitors; further: potency means the concentration at half of the fitted maximal effect; on the % scale 0 is the no-effect control and ±100 the full control effect; nearly all actives have a fitted effect of over 55% in size
Target sequence (A8B2U2 whole entry, looked up): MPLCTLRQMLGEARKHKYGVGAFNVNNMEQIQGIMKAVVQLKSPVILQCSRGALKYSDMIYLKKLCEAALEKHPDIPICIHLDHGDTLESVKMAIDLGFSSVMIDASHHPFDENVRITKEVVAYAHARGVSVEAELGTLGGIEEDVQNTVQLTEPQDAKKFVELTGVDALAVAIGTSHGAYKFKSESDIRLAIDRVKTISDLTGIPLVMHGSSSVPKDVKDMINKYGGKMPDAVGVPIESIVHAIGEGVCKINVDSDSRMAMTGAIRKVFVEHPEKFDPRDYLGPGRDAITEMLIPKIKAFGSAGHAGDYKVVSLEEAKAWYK
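Giardia FBPA (40 nM reagent) was preincubated 10 min at RT with compound (up to 57.5 uM final), then substrate plus GAPDH/TPI/NAD/arsenate coupling system with diaphorase/resazurin was added; resorufin fluorescence (525/598 nm) was read after 20 min.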
Shiga inhibitor = A qHTS for Small Molecule Inhibitors of Shiga Toxin. inhibition, % at 38.7 µM. Vero cells, Shiga toxin protein synthesis inhibition reporter. 290,000 compounds, 9.2% hits; in the data active means inhibition mostly above about 28%, no sharp cut-off; inactive means mostly below about 43%; further: 0% is about no effect
Sm TGR inh = qHTS Assay for the Inhibitors of Schistosoma Mansoni Peroxiredoxins; Schistosoma mansoni thioredoxin glutathione reductase (TGR), Q962Y6; purified TGR, DTNB reduction, TNB absorbance 405 nm; Potency, µM (titrated, usually from 114 µM), inactives show at the top dose activity change, negative = inhibition, actives largely listed as inhibitors; 360,000 compounds, 3% hits; further: potency means the concentration at half of the fitted maximal effect; on the % scale 0 is the no-effect control and ±100 the full control effect; nearly all actives have a fitted effect of over 60% in size
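First, TGR (20 nM dispensed) and NADPH were mixed with compound. Second, a 15 min room-temperature incubation followed. Third, further NADPH and then DTNB were added to start the reaction. Finally, TNB absorbance was monitored kinetically.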
CHX counter = Cycloheximide Counterscreen for Small Molecule Inhibitors of Shiga Toxin; cell reporter, cycloheximide protein synthesis inhibition counterscreen; max response, %; 300,000 compounds, 12% hits; in the data active means max response mostly above about 13%, no sharp cut-off; inactive means mostly below about 14%; further: read at 38.3 µM for the half of the compounds with a filed dose; 0% is about no effect
LmPK inh = qHTS Assay for Inhibitors of Leishmania Mexicana Pyruvate Kinase (LmPK); Q27686; 290,000 compounds, 0.37% hits; Potency, µM (titrated, usually from 57.5 µM), inactives show at the top dose activity change, negative = inhibition, most hits filed as inhibitors; purified LmPK, Kinase-Glo ATP luminescence, 1 h; AID 1721, 2009; further: potency means the concentration at half of the fitted maximal effect; on the % scale 0 is the no-effect control and ±100 the full control effect
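In 50 mM imidazole pH 7.2 with 7 mM MgCl2, LmPK (0.1 nM) turned over PEP (0.5 mM) and ADP (0.1 mM) for 1 h at room temperature. Luciferase read-out of ATP.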
TbPYK inhibitor = qHTS of Trypanosoma Brucei Inhibitors | pyruvate kinase (Trypanosoma brucei), Q57TT1 | TbPYK enzyme, Kinase-Glo Plus ATP luminescence, 45 min | Potency, µM (series often up to 76.8 µM), for inactives: at the top dose activity, negative = inhibition, actives largely listed as inhibitors | 410,000 compounds, 0.12% hits; further: potency means the concentration at half of the fitted maximal effect; on the % scale 0 is the no-effect control and ±100 the full control effect; nearly all actives have a fitted effect of over 50% in size
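Glycolytic pyruvate kinase of T. brucei was incubated with substrate, test compound and 130 uM ADP for 45 minutes at room temperature. Luminescent Kinase-Glo Plus signal was measured after 10 minutes.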
Starred values were filed as active, the others as inactive; u = inconclusive; x = not tested or not shown; [ ] = dose if it differs, or a comment. Shown is part of a subset that was picked to be rich in hits. Unless noted, the call rests on the fitted dose curve; in most records, active means well fitted curve in the direction sought with a large enough effect; inconclusive means small, poorly fitted or top-dose-only effect, or another doubt; inactive means no such curve, though single readings can be large; an effect the other way counts as inactive or inconclusive.

SMILES	Giardia FBPA inh	Shiga inhibitor	Sm TGR inh	CHX counter	LmPK inh	TbPYK inhibitor
Cc1cc2[nH]c3ccccc3c2c(C)n1	3.8%	37.4*	-2.3%	35.7*	0.3%	-6.9%
CC(=O)NC1[C@H]([C@H](O)[C@H](O)CO)OC(C(=O)O)=C[C@H]1N=C(N)N (some centres undefined)	x	x	x	x	x	-4.7%
COc1ccc(NC(=O)CSC2=Nc3ccccc3C3=NC(CCC(=O)NCCc4ccccc4)C(=O)N23)c(OC)c1 (centres undefined)	x	x	12.8%	x	x	-13.8%
Cc1ccc(-n2nc(CO)c(C(=O)NCCc3ccccc3)n2)cc1C	x	x	-9.5%	x	x	0.8%
Cc1cccc2cc(/C=C/C(=O)c3ccco3)c(Cl)nc12	7.3%	15.5	7.94µM*	11.6*	0.7%	-2.4%
Cc1ccc(C)n1-c1cccc(C(=O)O)c1	-25.0%	-3.5	8.91µM*	-3.2	16.7%	x
Cc1cc2nc(-c3cccc(NC(=O)c4cccc5ccccc45)c3)oc2cc1C	x	x	5.9%	x	x	-9.0%
CCCC(=O)N1CCN(c2ccc(NC(=O)c3ccc([N+](=O)[O-])o3)cc2)CC1	-16.4%	-32.9	u	-18.2	-5.5%	-12.2%
COc1ccc(CC(=O)Nc2sc3c(c2C(=O)Nc2c(C)cccc2C)CCCCC3)cc1	x	x	4.5%	x	x	-1.0%
Cc1cccc(Nc2nnc(-n3nc(C)cc3C)c3ccccc23)c1	x	x	-1.4%	x	x	-2.6%
CC(=O)/C=C\c1ccccc1OC(=O)c1cc2ccccc2oc1=O	15.8%	1.9	-25.4%	11.1*	1.2%	0.3%
COc1ccc(NC(=O)Nc2nnc(C(C)(C)C)s2)cc1	0.0%	49.5*	-10.7%	23.3*	-13.5%	-1.4%
O=C(N/N=C\c1ccc[nH]1)c1cncc(Br)c1	-27.3%	-2.2	-0.4%	1.2	-4.7%	6.0%
O=C(CN1C(=O)CSc2ccccc21)Nc1ccc2c(c1)OCCO2	-1.6%	54.1	5.4%	29.2*	-0.1%	-0.3%
Cc1[nH]c2ccccc2c1C(c1ccncc1)N1CCCCC1 (centres undefined)	2.2%	-17.1	1.78µM*	-1.7	2.2%	-9.7%
CC(=O)Nc1ccc(-c2csc(NC(=O)C3CC(=O)N(c4ccc5c(c4)OCCO5)C3)n2)cc1 (centres undefined)	-15.7%	5.8	2.0%	7.5	2.7%	-2.7%
COc1ccc(-c2cc(C(=O)N3CCCCCC3)no2)cc1	2.9%	69.8*	-3.4%	19.7*	-2.8%	-14.5%
COC(=O)c1ccc(S(=O)(=O)NC(C)(C)C)n1C	2.0%	12.5	4.8%	-3.0	-0.3%	-0.1%
c1cncc(-c2nc(-c3cccs3)cs2)c1	12.6%	53.3	-21.9%	44.0*	-1.8%	u
O=C(CNC(=O)c1ccc(Cl)cc1)c1ccc(Cl)cc1	-6.9%	52.3*	-1.1%	16.2*	7.6%	1.7%
Clc1ccc(CNc2ccc(CNc3ncn[nH]3)cc2)cc1	3.9%	65.6	2.6%	17.7	-0.4%	7.6%
O=C(/C=C/c1ccco1)N(Cc1cccc(Cl)c1)C1CCS(=O)(=O)C1 (centres undefined)	-1.3%	40.1	2.82µM*	1.2	-2.3%	-13.3%
CCN(C)C1CN(Cc2cn(Cc3cc(C)cc(C)c3)nn2)S(=O)(=O)C1 (centres undefined)	x	x	x	x	x	1.6%
O=C(Nc1ccc(N2CCOCC2)cc1)c1ccncc1	0.6%	32.3*	-9.6%	13.6*	-2.1%	-1.6%
COc1ccccc1C/C(N)=N/OC(=O)c1ccco1	-0.1%	55.9*	28.6%	19.3*	-0.8%	-2.7%
SMILES	Giardia FBPA inh	Shiga inhibitor	Sm TGR inh	CHX counter	LmPK inh	TbPYK inhibitor
COc1cccc(NC(=O)C2CC(=O)N(Cc3ccco3)C2)c1 (centres undefined)	x	x	-11.5%	x	x	3.7%
Cn1c(=N)n(CC(=O)c2ccccc2)c2ccccc21	-6.2%	24.3	5.5%	23.3*	-10.8%	2.4%
COc1ccc(OCc2cc(-c3ccc(Cl)cc3)no2)cc1	2.6%	34.7	0.8%	9.3	-1.8%	2.3%
Cc1ccc(-c2nc(-c3cccnc3)sc2CC(=O)O)cc1	-0.4%	21.0	-18.4%	-3.4	9.0%	-2.8%
Cc1csc2nc(COC(=O)c3cccc(NC(=O)c4cccc(Cl)c4)c3)cc(=O)n12	x	x	-13.4%	x	x	0.9%
OC(CNc1ncnc2sccc12)c1ccccc1 (centres undefined)	9.5%	84.0*	3.5%	25.4*	0.4%	-6.3%
Cc1ccc(C(=O)N=c2sccn2C)cc1C	x	-16.4	0.0%	-1.7	-5.7%	-5.6%
O=C1c2ccccc2C(=O)N1OCc1ccccc1[N+](=O)[O-]	-0.2%	81.9	1.4%	24.4*	5.9%	-9.4%
COc1c2c(nc3occc13)C(CC=C(C)C)(OC)C(=O)C=C2 (centres undefined)	1.9%	-7.1	13.4%	-1.5	-10.4%	-1.0%
CCCCC(=O)Nc1cc2nn(-c3ccc(OC)cc3)nc2cc1C	3.8%	-5.2	3.0%[11.4 µM]	9.9	16.5%	0.6%
Clc1cccc(CSc2nnc(-c3cccnc3)n2Cc2ccco2)c1	-18.8%	-4.9	u	-3.5	5.7%	-14.0%
Cc1ccc(C(C)C)cc1NC(=O)Nc1ccc([N+](=O)[O-])cc1	-9.1%	33.6*	9.5%	33.2	0.6%	1.1%
O=C(NNS(=O)(=O)c1ccccc1)c1cc2cc3ccccc3nc2s1	-10.3%	53.6*	9.5%	10.9	3.2%	9.2%
COc1ccc(-c2nn(-c3ccccc3)cc2C(=O)O)cc1OC	1.0%	17.2	-3.7%	16.6	9.8%	8.0%
Cc1ccc(N/N=C(\C#N)C(N)=S)cc1C	u	19.5	-10.6%	8.8	1.7%	-3.8%
COc1ccc2nc(N3C(=O)C(O)=C(C(=O)c4ccco4)C3c3ccc(OC)c(OC)c3)sc2c1 (centres undefined)	x	x	x	x	x	-15.9%
O=C(NCC1CCCN(C(=O)c2cscn2)C1)c1ccc(-c2ccccc2)cc1 (centres undefined)	-2.6%	7.2	-16.0%	8.0	6.3%	4.0%
COc1ccc(CNC(=O)CS(=O)Cc2nc(-c3ccc(OC)c(OC)c3)oc2C)cc1 (centres undefined)	x	-4.0	25.1µM*	12.7	-0.8%	-2.9%
COc1ccc(-n2c(=S)[nH]c(=O)c3cccnc32)cc1	-18.5%	-6.2	17.8µM*	-1.4	1.8%	-14.3%
CC1=Nc2ccccc2N=C(N)C1c1ccccc1 (centres undefined)	-9.3%	66.9*	x	40.2*	-2.7%	-3.3%
O=C(/C=C/c1cc(Br)ccc1O)c1ccco1	-4.5%	9.6	14.1µM*	3.6	-1.5%	-23.3%
CCN1CCN(c2cc(C)c3cc(NC(=O)CCC(=O)N4CCN(c5ccccc5)CC4)ccc3n2)CC1	5.5%	-5.9	-2.9%	11.2	-2.0%	-11.6%
CC(=O)Nc1cnc(/C=C\CCCO)cn1	x	x	x	x	x	2.6%
Cc1ccc(NC2CCCN(C(=O)c3cccs3)C2)cc1C (centres undefined)	x	30.1	-22.1%	8.8	-3.1%	0.3%
O=C1CC(c2ccccc2)Cc2[nH]c(=O)c(-c3nc(-c4ccc(F)cc4)cs3)cc21 (centres undefined)	x	-3.9	-1.3%	-5.1	x	7.8%
Cc1cccc(NC(c2ccccc2F)c2ccc3ccc(C)nc3c2O)n1 (centres undefined)	x	x	5.01µM*	x	x	-0.9%
O=C(CCCCC(=O)Nc1ccccc1)Nc1ccccc1	2.8%	x	12.9%	-2.3	2.7%	1.9%
CSCc1ccc(C(=O)NC2CC(C)(C)Cc3c2cnn3-c2ccc(F)cc2)o1 (centres undefined)	16.9%	-2.3	u	28.0*	-3.3%	0.0%
CCCCc1nc2cc(C(=O)N3CCC[C@H]3CO)ccc2o1	11.5%	38.5*	-3.3%	19.6*	-1.1%	10.3%

Source: PubChem (National Center for Advancing Translational Sciences (NCATS))
